Values joined by “and” are separate entries in the source; they are usually repeats but may differ in a detail not shown here. Equal entries are not always repeated. Inconclusive results are not listed. Values without a mark were called inactive. Active and inactive are the calls of the source. Calls come from the whole dose curve; as a rule, active = well fitted curve in the direction sought with a large enough effect; inconclusive = small, poorly fitted or top-dose-only effect, or another doubt; inactive = no such curve, though single readings can be large; an effect the other way counts as inactive or inconclusive.
Columns and labels:
[1] = biological target: Cellular tumor antigen p53 (Homo sapiens) (UniProt P04637); assay: Primary qHTS for small molecule compounds that upregulate eGFP-tagged delta133p53alpha (in N-terminal) cells. (AID 2060322); conditions: NCI-H358 eGFP-delta133p53alpha fluorescence, 24 h; activation: stronger effect = higher value; note: nearly all actives have a fitted effect of over 75% in size; note: potency is the fitted concentration of half-maximal effect;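 for activation: 0% = DMSO vehicle and 100% = reference activator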
Cellular tumor antigen p53 (Homo sapiens), sequence (P04637 whole entry, looked up): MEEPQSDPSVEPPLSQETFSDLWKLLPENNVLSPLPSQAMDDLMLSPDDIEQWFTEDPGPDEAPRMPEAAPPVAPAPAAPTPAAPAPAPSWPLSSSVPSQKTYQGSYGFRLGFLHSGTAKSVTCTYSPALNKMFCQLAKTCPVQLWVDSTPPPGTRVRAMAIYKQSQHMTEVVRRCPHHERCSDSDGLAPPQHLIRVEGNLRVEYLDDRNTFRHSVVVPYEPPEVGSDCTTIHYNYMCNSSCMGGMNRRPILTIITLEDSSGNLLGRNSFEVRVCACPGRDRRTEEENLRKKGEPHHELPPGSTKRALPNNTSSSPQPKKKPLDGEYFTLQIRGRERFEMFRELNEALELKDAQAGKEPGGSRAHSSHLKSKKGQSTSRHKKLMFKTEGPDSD
Outline: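 NCI-H358 cells pre-induced 24 h with 10 ng/ml doxycycline to express N-terminal eGFP-delta133p53alpha, then dosed 24 h at 37C without doxycycline; fixed, Hoechst-stained, GFP intensity by laser scanning cytometry, normalized to DMSO (0%) and 57.5 uM 5-azacytidine (100%).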

[2] = biological target: Aldehyde dehydrogenase, mitochondrial (Homo sapiens) (UniProt P05091); assay: qHTS for Inhibitors of the Aldehyde Dehydrogenase Family (ALDH2) Primary screen (AID 2061308); conditions: ALDH2 enzyme inhibition qHTS, 1536-well; series mostly up to 56 µM;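 note: plate controls were vehicle for no effect and reference inhibitor for full effect; nearly all actives have a fitted effect of over 55% in size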
[3] = biological target: Retinaldehyde dehydrogenase 3 (Homo sapiens) (UniProt P47895); assay: qHTS for Inhibitors of the Aldehyde Dehydrogenase Family (ALDH1A3) Primary screen (AID 2061315); conditions: ALDH inhibition qHTS; series mostly up to 56 µM;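 note: plate controls were DMSO vehicle for no effect and reference inhibitor for full effect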
[4] = BET inhibitor-based combinations targeting novel dependencies in MECOM-rearranged (r) AML: SET-2 cell line (AID 2202231); conditions: SET-2 AML cells viability, CellTiter-Glo luminescence, 48 h; viability: stronger effect = lower value, concentration not given here; note: nearly all actives have a fitted effect of over 35% in size; note: potency is the fitted concentration of half-maximal effect;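 for viability: plate controls were DMSO treated cells for no effect and wells without cells for full effect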
Outline: (§1)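 AML cell lines seeded at 500 cells/well, treated with 11-point dose curves for 48 h. Viability by CellTiter-Glo luminescence, normalised to DMSO and empty wells; activity expressed as AUC and per-cell-line Z-transformed AUC.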

[5] = BET inhibitor-based combinations targeting novel dependencies in MECOM-rearranged (r) AML: MV-4-11 cell line (AID 2202233); conditions: MV-4-11 AML viability, CellTiter-Glo luminescence, 48 h; series mostly up to 46 µM; note: nearly all actives have a fitted effect of over 45% in size; note: potency is the fitted concentration of half-maximal effect
Outline: (§2)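 Cells at 500/well were exposed for 48 hr to MIPE v5.0 drugs as 11-point dose curves. Viability was read by CellTiter-Glo luminescence and normalized to DMSO and empty-well controls. Activity was expressed as AUC and per-cell-line Z-AUC.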

[6] = BET inhibitor-based combinations targeting novel dependencies in MECOM-rearranged (r) AML: HNT-34 cell line (AID 2202234); conditions: HNT-34 AML viability, CellTiter-Glo luminescence, 48 h; series mostly up to 46 µM; note: nearly all actives have a fitted effect of over 35% in size; note: potency is the fitted concentration of half-maximal effect
Outline: as §2

[7] = BET inhibitor-based combinations targeting novel dependencies in MECOM-rearranged (r) AML: OCI-AML3 cell line (AID 2202232); conditions: CellTiter-Glo luminescence, 48 h; Potency: OCI-AML3 viability; series mostly up to 46 µM; note: nearly all actives have a fitted effect of over 35% in size; note: potency is the fitted concentration of half-maximal effect
Outline: as §1

[8] = BET inhibitor-based combinations targeting novel dependencies in MECOM-rearranged (r) AML: AML-194 cell line (AID 2202237; note: nearly all actives have a fitted effect of over 40% in size; note: potency is the fitted concentration of half-maximal effect); conditions: AML-194 (MECOM-r AML) viability, CellTiter-Glo, 48 h; series mostly up to 46 µM
Outline: as §1

[9] = BET inhibitor-based combinations targeting novel dependencies in MECOM-rearranged (r) AML: UCSD-AML1 cell line (AID 2202235); conditions: UCSD-AML1 AML cells viability, CellTiter-Glo, 48 h; series mostly up to 46 µM; note: nearly all actives have a fitted effect of over 40% in size; note: potency is the fitted concentration of half-maximal effect
Outline: as §2

[10] = BET inhibitor-based combinations targeting novel dependencies in MECOM-rearranged (r) AML: AML-191 cell line (AID 2202236; note: nearly all actives have a fitted effect of over 35% in size; note: potency is the fitted concentration of half-maximal effect); conditions: AML-191 viability, CellTiter-Glo luminescence, 48 h; series mostly up to 46 µM
Outline: as §1

SMILES: Cn1cnc(-c2cc3nccc(Oc4ccc(NC(=S)NC(=O)Cc5ccccc5)cc4F)c3s2)c1
- activation [1]: -7.76% and 19.6%
- Potency [2]: inactive
- Potency [3]: inactive
- viability [4]: 78.9%
- Potency [5]: 0.105 µM (active)
- Potency [6]: 3.72 µM (active)

SMILES: CC1(C)CNc2cc(NC(=O)c3cccnc3NCc3ccncc3)ccc21
- activation [1]: -11.7% and 7.64%
- Potency [2]: inactive
- Potency [3]: inactive
- viability [4]: 63%
- Potency [7]: inactive
- Potency [8]: inactive

SMILES: O=C(Nc1ccc(F)c(C(F)(F)F)c1)Nc1nnc(-c2ccncc2)s1
- activation [1]: -20.5% and 5%
- Potency [2]: inactive
- Potency [3]: inactive
- viability [4]: 100%
- Potency [7]: inactive
- Potency [6]: inactive
- Potency [9]: inactive
- Potency [10]: inactive
- Potency [8]: inactive

SMILES: COc1cc(CNC(=O)CCCC/C=C/C(C)C)ccc1O
- activation [1]: -7.14%
- Potency [2]: inactive
- Potency [3]: inactive
- Potency [4]: 14.8 µM (active)
- Potency [7]: inactive
- Potency [6]: 6.61 µM (active)
- Potency [8]: 10.5 µM (active)

SMILES: FC(F)(F)c1ccc(Nc2nc(-c3c(C(F)(F)F)nc4ccccn34)cs2)cc1
- activation [1]: -3.82%
- Potency [2]: inactive
- Potency [3]: inactive
- Potency [4]: 0.833 µM (active)
- Potency [7]: 0.417 µM (active)
- Potency [6]: 0.332 µM (active)
- Potency [9]: 0.332 µM (active)
- Potency [10]: 0.296 µM (active)
- Potency [8]: 0.332 µM (active)

SMILES: Cc1cccc(Nc2nc(N[C@@H]3CCCC[C@H]3N)ncc2C(N)=O)c1
- activation [1]: 14.8%
- Potency [2]: inactive
- Potency [3]: inactive
- Potency [4]: 29.5 µM (active)
- Potency [7]: 16.6 µM (active)
- Potency [6]: 18.6 µM (active)
- Potency [10]: 18.6 µM (active)
- Potency [8]: 16.6 µM (active)

SMILES: CCOc1cc2ncc(C#N)c(Nc3ccc(F)c(Cl)c3)c2cc1NC(=O)/C=C/CN(C)C
- Potency [1]: 13.5 µM (active)
- Potency [2]: inactive
- Potency [3]: inactive
- Potency [4]: 5.9 µM (active)
- Potency [7]: 4.17 µM (active)
- Potency [6]: 0.296 µM (active)
- Potency [9]: 1.48 µM (active)
- Potency [10]: 4.68 µM (active)
- Potency [8]: 5.25 µM (active)

SMILES: Cc1c(NC(=O)c2ccc(C(C)(C)C)cc2)cccc1-c1cn(C)c(=O)c(Nc2ccc(C(=O)N3CCOCC3)cc2)n1
- activation [1]: 63.1% and -9.82%
- Potency [2]: inactive
- Potency [3]: inactive
- Potency [4]: 16.6 µM (active)
- Potency [7]: inactive
- Potency [9]: inactive

SMILES: O=C1CCCC2=C1C(c1[nH]ncc1Cl)N=C(Nc1nc3ccccc3o1)N2 (configuration not stated)
- activation [1]: -17.4% and 19.7%
- Potency [2]: inactive
- Potency [3]: inactive
- viability [4]: 78.9%
- Potency [5]: 10.5 µM (active)
- Potency [10]: 16.6 µM (active)
- Potency [8]: inactive

SMILES: c1ccc(-c2ccc(CNc3nc(-c4ccccn4)nnc3-c3ccccc3)cc2)cc1
- activation [1]: -11.7%
- Potency [2]: inactive
- Potency [3]: inactive
- Potency [4]: 2.35 µM (active)
- Potency [5]: 1.18 µM (active)
- Potency [6]: 1.32 µM (active)
- Potency [9]: 1.05 µM (active)
- Potency [10]: 0.934 µM (active)
- Potency [8]: 1.05 µM (active)

SMILES: Cn1nccc1Nc1nccc(-c2ccn([C@H](CO)c3ccc(Cl)c(F)c3)c(=O)c2)n1
- activation [1]: -22.3%
- Potency [2]: inactive
- Potency [3]: inactive
- viability [4]: 72.4%
- Potency [5]: 16.6 µM (active)
- Potency [9]: 16.6 µM (active)

SMILES: COc1ccc(-c2c(-c3ccc(O)cc3O)n[nH]c2C)cc1
- activation [1]: -3.77%
- Potency [2]: inactive
- Potency [3]: inactive
- viability [4]: 84%
- Potency [5]: inactive
- Potency [9]: inactive
- Potency [10]: inactive
- Potency [8]: inactive

SMILES: COc1cc2c(cc1OC)CN(CCc1ccc(NC(=O)c3cc(OC)c(OC)cc3NC(=O)c3cnc4ccccc4c3)cc1)CC2
- activation [1]: 1.67%
- Potency [2]: inactive
- Potency [3]: inactive
- viability [4]: 119%
- Potency [5]: inactive
- Potency [6]: inactive
- Potency [10]: inactive
- Potency [8]: inactive

SMILES: CCOc1cc(C(=O)Nc2ccc(Cl)c(-c3nc4ccccc4[nH]3)c2)cc(OCC)c1OCC
- activation [1]: 1.25% and 5.73%
- Potency [2]: inactive
- Potency [3]: inactive
- Potency [4]: 18.6 µM (active)
- Potency [5]: 16.6 µM (active)
- Potency [6]: 14.8 µM (active)
- Potency [8]: inactive

SMILES: Cc1c(Cn2c(C)nc3c(C(=O)O)cc(N4CCOCC4)cc32)cccc1C(F)(F)F
- activation [1]: -0.853% and -13.4%
- Potency [2]: inactive
- Potency [3]: inactive
- viability [4]: 98.9%
- Potency [5]: 4.68 µM (active)
- Potency [6]: 5.9 µM (active)
- Potency [10]: 4.68 µM (active)
- Potency [8]: inactive

SMILES: CNC(=O)c1c(-c2ccc(F)cc2)oc2cc(N(CCO)S(C)(=O)=O)c(C3CC3)cc12
- activation [1]: -6.02% and -15.2%
- Potency [2]: inactive
- Potency [3]: inactive
- viability [4]: 119%
- Potency [5]: inactive
- Potency [6]: inactive
- Potency [9]: inactive
- Potency [10]: inactive
- Potency [8]: inactive

SMILES: COc1cc(Nc2nc3ccccc3nc2NS(=O)(=O)c2ccc(NC(=O)c3ccc(C)c(OC)c3)cc2)cc(OC)c1
- activation [1]: -16.4% and -17%
- Potency [2]: inactive
- Potency [3]: inactive
- viability [4]: 111%
- Potency [5]: inactive
- Potency [6]: inactive
- Potency [9]: inactive
- Potency [8]: inactive

SMILES: Cn1cc(-c2ccc3c(c2)CCN3C(=O)Cc2cccc(C(F)(F)F)c2)c2c(N)ncnc21
- activation [1]: -11.6%
- Potency [2]: inactive
- Potency [3]: inactive
- viability [4]: 105%
- Potency [5]: 9.34 µM (active)
- Potency [10]: 18.6 µM (active)
- Potency [8]: inactive

— PubChem BioAssay (NCATS)
